# Test results taken from PubChem BioAssay AID1745847 (National Center for Advancing Translational Sciences (NCATS), 2022).
# The whole screen tested about 2,100 compounds, of which about 670 (32%) were called active. Another 50% or so got no clear call; they are omitted. The list shows a part of the results. A number with no mark means an inactive call. Calls come from the whole dose curve; as a rule, active = well fitted inhibition curve with a large enough effect; inconclusive = small, poorly fitted or top-dose-only effect; inactive = no such curve, though single readings can be large or run the other way.
# Assay: CMV-Luciferase Counterscreen for Inhibitors of ATXN expression; note: nearly all actives have a fitted effect of over 55% in size
# Details: HEK-293 CMV-luciferase reporter, luminescence, 24 h; series mostly up to 57.5 µM; activity change, negative = inhibition: at the top concentration
# % is set by controls: 0 for no effect and ±100 for the full control effect; potency is the fitted concentration of half-maximal effect.
Compound,"activity change, negative = inhibition",Potency
Cc1ccc2c(Cl)cc(Cl)c(O)c2n1,,8.91 µM (active)
CCCCCn1c(=O)c2ccccc2n2c(CCl)nnc12,,25.1 µM (active)
CC(C)(C)c1ccc(Oc2ccc(N)cc2)cc1,,3.98 µM (active)
CC(C)N(C(=O)COC(=O)c1ccccc1C(=O)c1ccc(Cl)c([N+](=O)[O-])c1)C(C)C,-18% [at 11.4 µM],
Nc1nonc1-n1nnc(C(=O)N/N=C/c2ccccc2O)c1CN1CCCC1,,10 µM (active)
Nc1ccc(Oc2ccccc2-c2ccccc2)cc1,,2 µM (active)
CN(CC(=O)Nc1ccc(Cl)c(C(F)(F)F)c1)C(=O)c1cccnc1Sc1ccccc1,-21.5%,
CC1CC(C)C[N+](=C2C=C(N3CCCC3)CC(C)(C)C2)C1 (stereo unspecified),,0.794 µM (active)
CC(=O)Oc1ccc(N(C(C)=O)S(=O)(=O)c2ccc(C)cc2C)c2ccccc12,,17.8 µM (active)
CCCCC(=O)NC(c1ccc(N(CC)CC)cc1)c1ccc2cccnc2c1O (stereo unspecified),,0.282 µM (active)
O=C(Nc1nc(-c2ccccn2)cs1)c1ccc(F)c(S(=O)(=O)N2CCOCC2)c1,,1.78 µM (active)
COc1cccc(C(NC(C)=O)c2ccc3cccnc3c2O)c1 (stereo unspecified),,2.82 µM (active)
COc1cccc2c1C1COC3C4CC(C(=O)O)C(C(C2)N13)N4C (stereo unspecified),,12.6 µM (active)
CCn1c2ccccc2c2cc(NC(=O)COC(=O)Cc3cn4ccsc4n3)ccc21,33.4% [at 11.4 µM],
O=C1C(SCCO)=C(SCCO)C(=O)c2ccccc21,,8.91 µM (active)
O=c1c(O)c(-c2ccccc2)oc2ccccc12,-28.6% [at 11.4 µM],
O=C(Nc1ccc(NC(=O)c2ccc(Cl)cc2Cl)cc1)c1cccs1,-4.86%,
O=C(NN=Cc1c(O)ccc2ccccc12)c1ccc2c(c1)OCO2,,2.24 µM (active)
Cc1cc2oc3ccc(NCCC4CCCN4C)cc3c(=O)c2cc1C (stereo unspecified),6.26%,

Compound,"activity change, negative = inhibition",Potency
COc1ccc(C(=O)C=CNNC(=O)c2ccc(Cl)cc2)cc1,,11.2 µM (active)
CCn1c2ccccc2c2cc(/C=N/NC(=O)c3ccc(O)cc3)ccc21,-11.8%,
CCCCOc1ccc(C(=O)NNC(=S)NC(=O)CC)cc1,,2.51 µM (active)
Cc1c(C(=O)Nc2nonc2-c2ccc(F)cc2)oc2ccc(F)cc12,,11.2 µM (active)
Cn1nccc1C(=O)N1CCCC(C(=O)c2cccc3ccccc23)C1 (stereo unspecified),-16.4%,
CCn1c2ccccc2c2cc(NC(=O)COC(=O)c3ccccc3F)ccc21,9.52% [at 11.4 µM],
COc1cc(N)ccc1Nc1c2ccccc2nc2ccccc12,,25.1 µM (active)
CS(=O)(=O)N1CCC(Oc2cccc(C(=O)NCCCC3CCCC3)c2)CC1,,14.1 µM (active)
N#Cc1nc(COc2ccc(-c3ccccc3)cc2)oc1NCc1cccnc1,,3.55 µM (active)
COc1ccc(NC(=O)N2CCN(c3nc(-c4cccc(OC)c4)cs3)CC2)cc1,,3.55 µM (active)
COc1ccccc1N1CCN(Cc2ccc(O)c3ncccc23)CC1,,0.891 µM (active)
O=C(NC1CCN(Cc2ccccc2)CC1)c1cccc(S(=O)(=O)Nc2ccc(SC(F)F)cc2)c1,,14.1 µM (active)
Cn1c(NCCN2CCCC2)nc2cc(-c3ccsc3)sc2c1=O,-18.1%,
O=C1c2cccc3cc([N+](=O)[O-])cc(c23)C(=O)N1CCN1CCCC1,,0.794 µM (active)
CCCCCCn1c2c(c(=N)c3c1CCC3)CCC2,,2.51 µM (active)
COc1ccc(N(C)S(=O)(=O)c2ccc(Cl)c(C(=O)NCCc3ccc(Cl)cc3)c2)cc1,,14.1 µM (active)
COc1ccc(CC(N)c2csc(NC(=O)c3ccccc3OC)n2)cc1 (stereo unspecified),-21.7%,
CN1CCN(CCNC(=O)c2ccc3nc(-c4ccc(F)cc4)c(-c4ccc(F)cc4)nc3c2)CC1,-29.4%,
O=[N+]([O-])c1ccc(C[n+]2cccc3ccc4cccnc4c32)cc1,,3.16 µM (active)

Compound,"activity change, negative = inhibition",Potency
COc1ccc(Cl)cc1S(=O)(=O)N1CCN(C(=O)c2n[nH]c(=O)c3ccccc23)CC1,-26.4% [at 11.4 µM],
O=C(COc1ccc(Br)cc1CO)Nc1ccc(S(=O)(=O)N2CCCCC2)cc1,,17.8 µM (active)
CCCN(CCC)S(=O)(=O)c1ccc(C(=O)Nc2nnc(-c3cc(OC)cc(OC)c3)o2)cc1,,0.794 µM (active)
NC(=O)N/N=C/c1c(O)ccc2oc3c(c12)CCCC3,111%,
COc1ccccc1N1C(=O)N(C(C)=O)C2C1Nc1ccccc1N2C (stereo unspecified),-19.7%,
Cn1cccc1/C=N/N1CCN(Cc2ccccc2Cl)CC1,-18.3%,
COc1cc(/C=C/C(O)=C/C(=O)/C=C/c2ccc(O)cc2)ccc1O,-3.01% [at 11.4 µM],
O=c1cc(-c2ccccc2Cl)oc2c([N+](=O)[O-])c(O)cc(O)c12,,1.26 µM (active)
CN(C)c1ccc(Cc2cc3c(O)ccc(O)c3cc(Cc3ccc(N(C)C)cc3)c2=O)cc1,-9.62% [at 11.4 µM],
O=C(Nc1nc(-c2ccc(F)c(F)c2)cs1)Nc1ccc(F)cc1F,6.09% [at 11.4 µM],
COC(=O)c1c(NC(=O)c2ccc([N+](=O)[O-])o2)sc2c1CCN(C(C)C)C2,,15.8 µM (active)
Cc1ccccc1N=Nc1ccc(O)c2ncccc12,,1.41 µM (active)
O=C(N/N=C\c1c(O)ccc2ccccc12)c1ccc(S(=O)(=O)N2CCCCC2)cc1,,1.12 µM (active)
COc1cccc(/C=C2/SC(=S)N(CCCC(=O)Nc3ccc(O)cc3)C2=O)c1,,3.16 µM (active)
COc1ccc(N2CCN(C(=O)c3cc4c(C)nc5ccccc5c4o3)CC2)cc1,,22.4 µM (active)
Cc1cc(C)c2nc(N3CCCC(C(=O)N4CCN(c5ncccn5)CC4)C3)sc2c1 (stereo unspecified),,3.55 µM (active)
COC(=O)Cc1[nH]n(-c2nc3ccccc3s2)c(=O)c1C(C)=Nc1ccc(C)cc1,,0.501 µM (active)
OC[C@@H]1CN(Cc2ccc(-c3ccccc3)cc2)C[C@H](n2cnc3c(Nc4ccccc4)ncnc32)O1,,12.6 µM (active)
